# Measured values taken from the supplement of paper PMC11417369.
# ± gives the standard deviation of the averaged measurements. The full ranking holds about 25,000 sequences; the median of “ln(normalized median fluorescence intensity)” is about 8.9, and the highest 2% start at about 10. This excerpt belongs to a sample that is enriched for the highest values.
# System: PfAP2-LT AP2 domain (GST-tagged)
# Assay: gcPBM binding intensity (ln(normalized median fluorescence intensity)); higher = stronger DNA binding
# In short: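 GST-fused DNA-binding domains of P. falciparum, expressed in E. coli, were applied at about 25 μg on average for 1 h to an Agilent 4 × 180k array of primer-extended double-stranded 36-bp intergenic genomic probes and negative controls. Binding intensity is the highest Masliner-normalised natural-log median intensity across replicate spots of either probe orientation, measured with Alexa488 anti-GST antibody and a 488 nm scan.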
row,Sequence,gcPBM binding intensity (ln)
1,ACATTCTATACATACACACCCACACCCAAAAAAAAA [CACACA_site863],9.59 ± 0.042
2,TTAACAAAGAAACACACACACACACCCAAAAAAAAA [CACACA_site516],10.2 ± 0.11
3,TTTGCTTCGATATATTCACACATTTTTTTTCTTATT [CACACA_site4499],8.91 ± 0.46
4,AACAAATACGGACACACACACACACTAGAAAAAAAA [CACACA_site4442],9.82 ± 0.29
5,CATATTATTTATATTTGTACACAGCGATATGAAATA [XGTACX_site7717],8.68 ± 0.35
6,TTGTATATATTAAATTGTACTTATTTTTTGTATATA [XGTACX_site3251],8.64 ± 0.54
7,AAAAAAAAAAAAAACACACACACATAGACCTCCAAT [CACACA_site3563],10.2 ± 0.26
8,AAATAAATACTAGGCACACACACATATATATATATA [CACACA_site2079],10.1 ± 0.15
9,TATATATAATTATAAGAACACACATATATATATATA [CACACA_site8786],9.46 ± 0.36
10,TGTTTGAATATAATCACACATTTATATAAAAAGTTA [CACACA_site5237],8.39 ± 0.32
11,AAAATTATTTTTATGTGTACTTATTTATTATTTATA [XGTACX_site6665],8.79 ± 0.46
12,TATACGCATATATAAACACACAAAAAAAAAAAAAAA [CACACA_site2026],8.86 ± 0.48
13,TTTATTTTATCATTTGCACACGCACGCCCACATAAA [CACACA_site353],9.39 ± 0.42
14,TAATATACATAATAATGTACATATTTTCATATATAC [XGTACX_site6913],8.74 ± 0.35
15,AAAGAAAGAAAGAATACACACACACCGATATATATA [CACACA_site9246],9.77 ± 0.31
16,TATAGATACCTATACACACACACACGGACATATATA [CACACA_site7585],10 ± 0.25
17,GTTCATCACATATACACATGCATATTCTAATATGTA [TGCATGCA_site809],8.95 ± 0.41
18,GGAATATTTATACATACACACATATATTTATTTATA [CACACA_site6883],8.91 ± 0.38
19,ATGTATAATATTTTCACACACAAGAAAAAAGAAAAG [CACACA_site3591],9.27 ± 0.36
20,CAAAAATAAACTATAGTACACACTTATTATTATGAA [CACACA_site2702],8.8 ± 0.49
21,ATAAAGATAATATATGCACACATATAAATATATAAA [CACACA_site9153],9.09 ± 0.43
22,CAATCAAATGGACACACACACACCTAAACATAAAAG [CACACA_site5524],10 ± 0.3
23,CAAAAGCGATACGGCACACATTTCCTGTTTAAATGA [CACACA_site5519],8.99 ± 0.58

row,Sequence,gcPBM binding intensity (ln)
1,CACAAAAATAGACACACACACATATAAATAAATATA [CACACA_site6598],9.7 ± 0.38
2,TATAAAGGTGAAATTTGTACATAGTCATTTTTTAAT [XGTACX_site4811],8.52 ± 0.42
3,AATACATACAGACACACACACACATATAAATAAATA [CACACA_site7642],10.1 ± 0.38
4,ATGTACCTATTTCATACACACACACCCACAAACAAA [CACACA_site8232],9.66 ± 0.16
5,ATTATATTTATGTTGGTGCATTATACATGAAATTTA,8.68 ± 0.4
6,TATAAGTGCCGTTATACACACGTTATATAAATATTA [CACACA_site4401],8.81 ± 0.4
7,AAATCTTAATAAAGTTGTACATAATTATGTTTAATA [XGTACX_site3348],8.55 ± 0.49
8,TATAAAAAATAAAATACACACACATATATATATATA [CACACA_site8365],9.74 ± 0.28
9,CACCATGATACATACACACAGACATATACGCATTCA [CACACA_site1008],9.46 ± 0.18
10,TAAAAGAAATAATATACACACATATATAAAAATAAA [CACACA_site1329],8.94 ± 0.41
11,AAAAAAAAAAAAAAAACACACATACACGCACGCACA [CACACA_site7569],9.35 ± 0.23
12,ACCTATTTCAAACACACACACACACCCACAAACATA [CACACA_site977],10.1 ± 0.33
13,TAACACATAAATAAATATATACATATATATAAAATA [CACACA_negctrl_site375],8.81 ± 0.46
14,ATATTATTTTATTTTTGTACAGATATCTTTAAAAAA [XGTACX_site3734],8.42 ± 0.37
15,ATACAGAAAAAAAACACACACACATAATATACATAC [CACACA_site1933],9.84 ± 0.16
16,ACACATACTAAAATGTTGTGAAATATGATAATGTGA [CACACA_negctrl_site851],9.11 ± 0.47
17,AAAAAAATTACATATCCATTTTAACATAATAAATAG [GTGCAC_negctrl_site618],8.33 ± 0.45
18,AACATATAAAAATATGCACACACAGGAATACAAACA [CACACA_site8127],9.89 ± 0.45
19,ATCGTAGTATAATATGAACACACACCCACCCACAAA [CACACA_site8616],9.71 ± 0.29
20,TACATATACAGACACACACACACACCCCCACAAAAA [CACACA_site495],10.45 ± 0.099
21,GTATTATAGTATAATACACACCCAAATATTAAAAAG [CACACA_site7404],9.02 ± 0.41
22,TATACATATATATACACACACACATATATATATATA [CACACA_site1299],9.9 ± 0.42
23,TTATTGCGCACAATTTGTACATATATATATATAGAA [XGTACX_site7573],8.84 ± 0.4

row,Sequence,gcPBM binding intensity (ln)
1,TATGTGCCAAAACACACACACATATATATATATATA [CACACA_site469],10.2 ± 0.2
2,TGAACACATACATACACACACACAAAAAAAAAAAAA [CACACA_site392],9.76 ± 0.4
3,GTTACACAAACAAACACACACACACGCACGCACAAA [CACACA_site7191],10 ± 0.2
4,TTTTATAGAGTGTATACATGCAATACCACATAAAAT [TGCATGCA_site476],8.79 ± 0.43
5,CAACAAAATAAACACACACACACAAACACAAAAAAA [CACACA_site5806],10.2 ± 0.27
6,TCGTCTCTTCTTGTTCTGTTTTAGAAGGCTATATAT [CACACA_negctrl_site180],8.88 ± 0.44
7,ATAAATAAATAAGTACATATATATATGTATATATAT [TGCATGCA_negctrl_site223],9.05 ± 0.42
8,CACAGACACGGACACACACACACAAAAAAAAAAAGA [CACACA_site4436],10.1 ± 0.55
9,TCTTATCCATATATTACACACTATATATAGAAATTA [CACACA_site291],8.66 ± 0.39
10,GGAAACACAATATATACACACATATATATATATATA [CACACA_site235],10.1 ± 0.021
11,TATTTATTAAAACACACACACACACCGACAAAATAA [CACACA_site4293],9.97 ± 0.25
12,TGGTAATACCCATACACACACACATACCCATATATA [CACACA_site5509],9.76 ± 0.33
13,CACACGCACGGACACACACACAAAAAAAAAAAGAAA [CACACA_site6378],9.34 ± 0.58
14,TAATACTTAATGAACACATGCACATATACATAGTAT [TGCATGCA_site496],8.82 ± 0.47
15,CACGCATACAGACACACACACACACCCATATATATA [CACACA_site636],10.2 ± 0.37
16,AGGACACATATATGCAAAAAAAAAAAAAAAAAAAAA [TGCATGCA_negctrl_site427],8.41 ± 0.59
17,AAAGAAAAAAAAAACACACACACACGCATTCAATAT [CACACA_site6169],10.1 ± 0.13
18,TAAAATAAAACAAACACACACACACGGACACAAAAA [CACACA_site7754],10.4 ± 0.34
19,AATGTATATAATATTAATATGTAAATATATAATCAA [CACACA_negctrl_site1683],8.72 ± 0.39
20,AAATAAAACAGACACACACACACATACACAAAAAAA [CACACA_site7753],10.1 ± 0.22
21,AAATCGTGCACGGACACATGCAGTAGCCGAGAATTA [TGCATGCA_site733],9.12 ± 0.38
22,ATAATATATATATAAACACACAAAAAAAATTATATA [CACACA_site1534],8.96 ± 0.42
23,AAAAAAAACGAACACACACACAAATATGTAAAAATA [CACACA_site6673],9.87 ± 0.28

row,Sequence,gcPBM binding intensity (ln)
1,TATGCACGCGAACACACACACACAACTAAAAAATAA [CACACA_site7251],9.79 ± 0.37
2,AAAAAATATAAAAAAACACACAAAAAAAAAAAAAAA [CACACA_site1382],8.6 ± 0.59
3,GTAATTATTAATAAAACATGCGTATAAAATTTTCTC [TGCATGCA_site50],8.62 ± 0.46
4,CTAAAATACGAACACACACACACATATAAATAAATA [CACACA_site7872],10.2 ± 0.33
5,AATGTACAAATACGTACACACATATATATATATATA [CACACA_site1542],10.1 ± 0.18
6,AAAAAAAAAATACATACACACACACCCACCCATATA [CACACA_site9187],10.18 ± 0.021
7,TACACAAATATATATATATATATATATATATATATA [XGTACX_negctrl_site305],10 ± 0.5
8,ATGCATATATTTATGTGTACATATATTTGTAGGGGG [XGTACX_site6063],10.2 ± 0.36
9,ATAAAGCACACCGACACACACATATTTATATTTATA [CACACA_site6620],9.68 ± 0.43
10,GTAATCCACAAACACACACACATACACATATATATA [CACACA_site2728],9.98 ± 0.19
11,AAAAAGATAAAATATACATGCATATATAATATACAT [TGCATGCA_site488],8.94 ± 0.4
12,AAGAAGCATAAATGTACACACATATTTATATATTAA [CACACA_site1332],9.01 ± 0.43
13,AAAAAAAAAAAACACACACACACAAATATATAAAAA [CACACA_site1171],9.77 ± 0.31
14,AATAAATTTAGACACACACACACATATAAATAAATA [CACACA_site6531],10.1 ± 0.23
15,ATAATTAACAAATACACACACACACGCCCACAAAAA [CACACA_site6389],10 ± 0.11
16,AAAGAAGGGAAACACACACACACACCCACAAAAAAA [CACACA_site3766],10.18 ± 0.099
17,GCACGAAACAATGTATATATATATATATATATATAT [GTGCAC_negctrl_site412],10.32 ± 0.078
18,AAAAAACAGACATACACACACACACCCATATATATA [CACACA_site3392],10.4 ± 0.21
19,AATAAAAAGGAACACACACACACACGGATATAAATA [CACACA_site7658],10.3 ± 0.37
20,ATATATATATAAATATGTACATATATACATATATAC [XGTACX_site2374],8.89 ± 0.23
